These entries were drawn from the full list.
aSyn 5UTR act – Activators via SNCA 5'UTR binding, MLPCN; alpha-synuclein 5'UTR reporter, activators screen; activity score, % (tested at 7.5 µM), hits read low; hit rate 7.1% among 300,000; in the data active = activity score below about -60%
Active calls of the source: *.

SMILES | aSyn 5UTR act
Cn1cnnc1SCC(=O)c1c[nH]c2ccccc12 | -91.8*
CCC(=O)n1nc(-c2ccc(OC)cc2)nc1SC | -92.4*
Cc1cn(CCC(=O)Nc2ccc(N3CCOCC3)cc2)c2ccccc12 | -128.4*
FC(F)(F)c1cnc(-c2cnc(-c3cccnc3)nc2)c(Cl)c1 | -124.3*
CN(C(=O)COC(=O)/C=C/c1ccccc1[N+](=O)[O-])c1ccccc1 | -68.7*
OCCN(CCO)CC(O)COc1ccc(C23CC4CC(CC(C4)C2)C3)cc1 (stereo not given) | 76.3
CN(C)/N=C/C=C1\CCC/C(=C\c2ccc(F)c(F)c2)C1=O | -421.6*
Cc1cccc(-c2noc(C3CCCCC3)n2)c1 | -150.0*
Cc1cc(=O)oc2cc(NC(=O)c3ccccc3Cl)ccc12 | -201.3*
COc1ccc(CCN2CC(C(=O)N(C)Cc3ccc(C)o3)CCC2=O)cc1 (stereo not given) | -86.9*
O=[N+]([O-])c1cccc(CSc2nc3ccccc3[nH]2)c1 | -69.7*
Cc1cc(C)nc(NC(=O)/C=C/c2ccccc2Cl)c1 | -185.0*
CCOc1ccc(-c2nc3ccccc3c(=O)o2)cc1 | -62.8*
COc1ccc(NC(=O)Nc2ccc(Br)cn2)cc1 | -146.1*
COc1ccc(NC(=O)Nc2ccc3[nH]ccc3c2)cc1 | -112.4*
COCc1cc(C)nc(SCC(=O)Nc2ccc3c(c2)OCCO3)c1C#N | -85.6*
CC(C)c1ccc(O)c(NC(=S)NC(=O)c2ccc3c(c2)OCO3)c1 | -124.0*
Cc1cc(C(=O)Cn2cnc3ccccc3c2=O)c(C)n1C1CC1 | -109.3*
NC(=O)c1sc2nc(-c3ccccc3)ccc2c1N | -73.1*
O=C(Nc1cccc(Cl)c1N1CCCC1)c1cc2ccccc2o1 | -74.1*
S=C(c1ccc(-c2ccccc2Cl)o1)N1CCCCC1 | -169.9*
Cn1c2c(c(=O)n(C)c1=O)C(C(F)(F)F)(C(F)(F)F)N=C(c1ccc(Cl)cc1)N2 | 99.4
CCOC(=O)/C(C#N)=C/c1c[nH]c2ccccc12 | -66.2*
Oc1ccc(-c2cnc3ccccc3n2)cc1 | -72.3*
Cc1ccc(-n2c(C)cc(C(=O)CSc3nncs3)c2C)cc1 | -171.6*
SMILES | aSyn 5UTR act
c1ccc(N2CCN(c3nc(-c4ccccn4)nc4ccccc34)CC2)cc1 | -77.5*
CCN(CC)C(NC(=O)c1ccccc1)C(=O)c1ccccc1 (stereo not given) | -68.9*
CCOC(=O)c1[nH]c(C)c(C(=O)c2cc(F)ccc2F)c1C | 73.9
Oc1ccc(N=C/C=C/c2ccc(Br)cc2)cc1-c1nc2ccccc2s1 | -106.9*
O=C(Nc1ccc2[nH]c(=S)sc2c1)c1ccccc1 | -138.4*
Nc1ccccc1SCC(=O)Nc1ccc2c(c1)OCCO2 | -88.6*
CCN(CC)S(=O)(=O)c1cc(NC(=O)c2ccc(Br)s2)ccc1C | -94.7*
Cc1ccc2nsnc2c1NC(=O)c1ccc([N+](=O)[O-])o1 | -173.5*
O=C(Nc1nc2ccsc2c(=O)s1)c1ccc(F)cc1 | -158.2*
CCOc1ccccc1NC(=O)/C=C/c1ccccc1[N+](=O)[O-] | -87.6*
Cc1ccc(C(=O)NC(=S)Nc2ccc(-c3cc4ccccc4oc3=O)cc2)c(C)c1 | 88.3
O=C(c1cc(-c2ccccc2)on1)N1CCCc2ccccc21 | -99.7*
CC(C)CC(=O)Nc1ccc2oc(-c3cccnc3)nc2c1 | -120.1*
CCC1CCc2c(sc(NC(=O)c3ccco3)c2C(N)=O)C1 (stereo not given) | -245.9*
CCOc1ccc(-n2c(C)cc(C(=O)CCl)c2C)cc1 | 110.8
O=C(N/N=C\c1ccc(F)cc1)c1ccc(F)cc1 | -131.6*
c1ccc(CCNc2ncnc3sccc23)nc1 | -85.9*
O=c1oc2ccccc2c(Nc2ccc3ccccc3c2)c1[N+](=O)[O-] | -94.2*
COc1cccc(-c2cc(C(=O)NCCCn3ccnc3)c3ccccc3n2)c1 | -69.9*
Cc1ccc(Nc2nnc(-c3ccccc3N)o2)cc1C | -134.9*
Cc1cnn(-c2cc(N/N=C/c3ccc(F)cc3)ncn2)c1 | -85.9*
COc1cc(-c2onc3ccc(Br)cc23)cc(OC)c1OC | 66.5
Cc1ccc(S(=O)(=O)c2ccc([N+](=O)[O-])cn2)cc1 | -73.0*
O=C(Nc1nc(=O)c2ccccc2s1)c1ccccc1 | -156.6*
S=C(Nc1ccc2nccnc2c1)N1CCCC1 | -86.7*
SMILES | aSyn 5UTR act
NC(=O)CC1C(=O)N(c2ccccc2)C(=S)N1NC(=O)c1ccccc1 (stereo not given) | -72.5*
CCC(=O)NC(c1ccccc1)c1nc2ccccc2[nH]1 (stereo not given) | -79.1*
N/C(=N\OC(=O)C1CCCCC1)c1ccccn1 | -118.8*
COCC1CCCCN1C(=O)c1ccc2oc(CCCc3ccccc3)nc2c1 (stereo not given) | -85.9*
COc1ccc(C(=O)C(OC(=O)c2ccccc2)c2ccccc2)cc1 (stereo not given) | -169.0*
C=CCNS(=O)(=O)c1nc(C)c(Cl)c(C)c1C#N | -109.5*
Clc1cccc(OCc2nnc(-c3ccccc3Br)o2)c1 | -67.9*
CC(C)Cc1nnc(NC(=O)c2cc3c(s2)CCC3)s1 | -206.7*
COc1cc(N/N=C(\C)c2ccc(N)cc2)nc(-c2ccccc2)n1 | -62.3*
Cc1nn(C)cc1CNC(=O)Nc1ccc(Cl)c(Cl)c1 | -145.4*
CC(C)c1ccc(NC(=O)c2snc3ccc(Cl)cc23)cc1 | -369.5*
Cc1cccc(C(=O)N2CCCC(c3nc(-c4ccc(C)o4)no3)C2)c1 (stereo not given) | -145.0*
C=C(C)C1Cc2cc3ccc(=O)oc3cc2O1 (stereo not given) | -65.1*
Cc1c(N)ccc(-n2nc3ccccc3n2)c1C | -64.6*
Cn1c(-c2ccccc2)cnc1SCc1nc2ccccc2c(=O)[nH]1 | -61.7*
COc1ccc(OCc2csc(N)n2)cc1 | -116.6*
Cc1ccc(C=Nc2ccccc2C(N)=O)cc1 | -109.2*
CN1C2CCC1/C(=C\c1ccc(F)cc1)C(=O)/C2=C/c1ccc(F)cc1 | -134.1*
O=C(NCCC1=CCCCC1)c1ccc(CN2CCOCC2)cc1 | -72.7*
COC(=O)c1ccc(N=NNc2ccc(C(=O)OC)cc2)cc1 | -86.4*
CCOC(=O)c1cn(-c2ccc([N+](=O)[O-])cc2)c2cc(Cl)c([N+](=O)[O-])cc2c1=O | -110.0*
N#C/C(=C\c1ccc(OCc2ccc(Br)cc2)cc1)C(=O)Nc1cccc(C(=O)O)c1 | -76.2*
COc1ccc(Cn2c(SCC#N)nc3ccc(N4CCOCC4)cc3c2=O)cc1 | -88.5*
CCOC(=O)/C=c1\s/c(=C\c2c(OC)ccc3ccccc23)c(=O)n1CC(=O)NCC1CCCO1 (stereo not given) | 70.8
CCC(=O)Nc1ccc(C(=O)Nc2cccc(C)n2)cc1 | -168.9*
SMILES | aSyn 5UTR act
COc1cccc(C(NC(C)=O)c2ccc3cccnc3c2O)c1 (stereo not given) | 72.3
COCCN(C(=O)COC(=O)/C=C/c1ccccc1Cl)c1c(N)n(Cc2ccccc2)c(=O)[nH]c1=O | -91.9*
COc1ccc(-c2nnc(NC(=O)c3cccs3)s2)c(OC)c1 | -75.7*
Cc1ccccc1/C=N/Nc1ncnc2nc[nH]c12 | -71.2*
O=C(/C(=C(\[O-])c1ccccc1)[n+]1ccc2ccccc2c1)c1ccc(Cl)cc1 | -62.6*
Cc1ccc(OC(=O)COc2ccccc2C)c(-n2nc3ccccc3n2)c1 | -233.1*
CCN(CC)C(=O)CSc1nc2ccc(NC(=O)CSc3nccn3C)cc2s1 | -65.5*
c1ccc(-c2cc(N3CCCCCC3)n[nH]2)cc1 | -73.7*
Cc1cc(NC(=O)c2ccco2)ccc1-n1cnnn1 | -76.7*
O=C1CCC(O)CCN1CCSc1ccccc1 (stereo not given) | -92.9*
COc1cccc(N2C(C(C)=O)=NN(c3ccccc3)C2c2ccc(N3CCOCC3)cc2)c1 (stereo not given) | -82.1*
COc1ccc(NC(=O)COc2ccccc2)c(OC)c1 | -114.7*
O=c1c2ccccc2nnn1CSc1ccc2c(c1)OCCO2 | -144.9*
CC(/C=N/NC(=O)c1ccncc1)=C\c1ccc(C(C)C)cc1 | -146.4*
COc1ccc(Nc2ccc(OC)cc2)cc1 | -104.6*

High-throughput results as filed in PubChem BioAssay.
